Source: PubChem (National Center for Advancing Translational Sciences (NCATS))
KDM5B inh = blocks human KDM5B histone demethylase activity. Q9UGL1. KDM5B demethylase, FDH-coupled NADH fluorescence (FDH is formaldehyde dehydrogenase). Potency, µM (doses to about 57.7 µM), most hits filed as inhibitors. 2.6% of 220,000 active; active = well fitted inhibition curve with a large enough effect; inconclusive = small, poorly fitted or top-dose-only effect; inactive = no such curve, though single readings can be large or run the other way; note: potency is the fitted concentration of half-maximal effect; 0% is about no effect; nearly all actives have a fitted effect of over 70% in size
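KDM5BΔAP (200 nM final) in 50 mM HEPES pH 7.5, 0.01% Tween-20 was preincubated 10 min at RT with compound over a concentration range. Substrate mix (H3K4me3 12.5 µM, α-KG 25 µM, Fe²⁺, ascorbate, NAD⁺, FDH) was added, and NADH fluorescence change over 30 min gave dose-response curves.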
IP6K1 inhibitor = IP6K1 kinase inhibition; Q92551; IP6K1 kinase, ADP-Glo luminescence, 2 h; hits give low values; activity change, % (series mostly up to about 58 µM); 0.81% of 140,000 active; AID 1645851; in the data active = activity change below about -25%; note: % is set by controls: 0 for no effect and ±100 for the full control effect
Target sequence (Q92551 whole entry, looked up): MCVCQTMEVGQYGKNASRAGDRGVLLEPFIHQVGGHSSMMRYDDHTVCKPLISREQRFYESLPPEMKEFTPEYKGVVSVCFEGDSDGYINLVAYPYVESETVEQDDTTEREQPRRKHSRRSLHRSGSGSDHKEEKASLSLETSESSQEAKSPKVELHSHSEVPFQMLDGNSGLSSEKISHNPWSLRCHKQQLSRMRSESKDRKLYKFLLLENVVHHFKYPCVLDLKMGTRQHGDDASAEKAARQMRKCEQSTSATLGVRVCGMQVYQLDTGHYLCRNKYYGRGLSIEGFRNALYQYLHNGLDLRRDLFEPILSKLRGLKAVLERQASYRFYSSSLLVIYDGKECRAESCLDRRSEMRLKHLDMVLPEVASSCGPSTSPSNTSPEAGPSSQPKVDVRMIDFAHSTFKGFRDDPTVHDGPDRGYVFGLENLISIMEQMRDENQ
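ADP-Glo luminescence measures ADP made by human IP6K1 during a 2 h RT reaction with ATP/IP6 (mix at 1.3 mM/130 uM); top library doses 57.5 and 19.1 uM final.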
Numbers without * were called inactive. A selection: hits, their analogues and other compounds. The true share with any hit is near 2.7%.

How did CN(c1ccccc1)c1ccc2nnc(-c3cc(C(=O)NCc4cccnc4)ccn3)n2n1 do in these assays?
KDM5B inh: 35µM*; IP6K1 inhibitor: -7

How did CCCCN1CCN(C(=O)c2cc(NC(=O)C3CCC3)cc3nc(C)ccc23)CC1 do in these assays?
KDM5B inh: 32µM*; IP6K1 inhibitor: 8

How did Nc1nnc(SCC(=O)Nc2ccccc2)s1 do in these assays?
KDM5B inh: inconclusive; IP6K1 inhibitor: -2

How did COc1ccc2[nH]c(C(=O)N[C@H]3COC[C@H]3Cc3cc(C)no3)c(C)c2c1 do in these assays?
KDM5B inh: 22µM*; IP6K1 inhibitor: 0

How did Cc1cccc(CS(=O)(=O)c2ncc(Cl)c(C(=O)Nc3nc4ccc(F)cc4s3)n2)c1 do in these assays?
KDM5B inh: inconclusive; IP6K1 inhibitor: -22

How did COc1ccc(C(=O)NNC(=O)CCC(=O)Nc2ccc(C)cc2C)cc1 do in these assays?
KDM5B inh: inactive

What do the screens show for `O=C(Cc1ccc(Cl)cc1)NCc1nnc2c(-c3nc(C4CC4)no3)cccn12`?
KDM5B inh: 28µM*; IP6K1 inhibitor: -3

How did CC(=O)NCC(=O)N1Cc2ccccc2CC2(CCCCN2CC2CCNC2)C1 (configuration not stated) do in these assays?
KDM5B inh: 2.8µM*; IP6K1 inhibitor: -9

How did O=C(CCc1ccccc1)N1CCN(c2cc(-c3cccs3)[nH]n2)CC1 do in these assays?
KDM5B inh: inconclusive; IP6K1 inhibitor: 7

How did CCN1CCN(C(=O)C2CCc3nnc(C4CCN(C(C)=O)CC4)n32)CC1 (configuration not stated) do in these assays?
IP6K1 inhibitor: 10

What do the screens show for `C=CCO[C@@H]1CCN2C(=O)c3cc(-c4ccc(OC)cc4)ccc3NC(=O)[C@H]12`?
KDM5B inh: 35µM*; IP6K1 inhibitor: -17

What do the screens show for `O=C(NCc1cccs1)c1nc(-c2cccnc2)c2ccccn12`?
KDM5B inh: inactive; IP6K1 inhibitor: 9

How did COCc1cccc(-c2ccc3c(n2)c(=O)ncn3Cc2ccccc2)c1 do in these assays?
KDM5B inh: inconclusive; IP6K1 inhibitor: 15

How did Cc1cc(NC(=O)CSc2nnc(-c3cccnc3)n2C2CC2)no1 do in these assays?
KDM5B inh: inactive

How did CC(Oc1ccc(Cl)cc1Cl)C(=O)Nc1ccnn1C(C)C (configuration not stated) do in these assays?
KDM5B inh: inactive

Results for CN1Cc2cccn2CC1CNC(=O)c1ccsc1 (configuration not stated) ?
KDM5B inh: 20µM*; IP6K1 inhibitor: -11

What do the screens show for `C#CCNC(=O)c1cc(-c2ccc(OC)cc2)nc2c1cnn2C`?
IP6K1 inhibitor: -10

What do the screens show for `CCc1noc(-c2ccn3c(CNC(=O)CCC4CCCC4)nnc3c2)n1`?
KDM5B inh: 4.5µM*; IP6K1 inhibitor: 15

What do the screens show for `CSCc1nnc2c3ccccc3c(-c3ccc(C)c(S(=O)(=O)N(C)CCO)c3)nn12`?
KDM5B inh: inactive

What do the screens show for `O=C(/C=C/c1ccc2ccccc2c1)c1cccnc1`?
KDM5B inh: inactive

Results for COc1ccccc1CNC(=O)[C@H]1CN(C(C)C)C[C@H]1C(=O)O ?
KDM5B inh: inactive; IP6K1 inhibitor: 8

What do the screens show for `COc1ccccc1-c1ccc(CN2CCCCC2C(=O)NCc2ccc(F)c(F)c2)cc1` (configuration not stated)?
IP6K1 inhibitor: 11

What do the screens show for `Oc1ccc(Cl)cc1C=NCc1cccc(Cl)c1`?
KDM5B inh: inactive

How did COc1ccc(-c2ccnc3nc(CCc4ccccc4)nn23)c(F)c1 do in these assays?
KDM5B inh: 28µM*; IP6K1 inhibitor: -1

How did COC(=O)CSc1nc2c(c(=O)n(C)c(=O)n2C)n1Cc1ccccc1Cl do in these assays?
KDM5B inh: inactive

How did Cc1ccc2c(C(=O)N3CCOCC3)cc(NC(=O)C(C)C)cc2n1 do in these assays?
KDM5B inh: 22µM*; IP6K1 inhibitor: 16

How did CC(=O)N[C@H]1CO[C@H]2[C@@H]1OC[C@@H]2Nc1nccc(-c2cccc(F)c2)n1 do in these assays?
KDM5B inh: 35µM*; IP6K1 inhibitor: -8

How did O=C(O)COCC(=O)N[C@H]1CCN2C(=O)c3cc(/C=C/c4ccccc4)ccc3NC(=O)[C@H]12 do in these assays?
KDM5B inh: 32µM*; IP6K1 inhibitor: -1

What do the screens show for `C[C@@H](NC(=O)c1ccc(Cl)cc1)c1onc(-c2ccc(F)cc2)c1C(=O)O`?
KDM5B inh: inactive; IP6K1 inhibitor: -2

What do the screens show for `Cc1ccc(-c2ccc3ncn(Cc4ccccn4)c(=O)c3n2)c(C)c1`?
KDM5B inh: 32µM*; IP6K1 inhibitor: 4

Results for Cc1ccc2oc(=O)cc(CN3CCN(c4ccccn4)CC3)c2c1 ?
KDM5B inh: inactive

What do the screens show for `Cc1cn2nc(C(=O)Nc3ccc4c(c3)OCCO4)cc2c(N2CCSCC2)n1`?
KDM5B inh: 32µM*; IP6K1 inhibitor: 12

Results for CCn1c(=O)c2ccnn2c2ccc(C(=O)NCc3ccc(OC)cc3OC)cc21 ?
KDM5B inh: inconclusive; IP6K1 inhibitor: 8

How did COc1ccccc1-c1cnc(Nc2cncnc2)c2c1CCO2 do in these assays?
KDM5B inh: inactive; IP6K1 inhibitor: -15

What do the screens show for `O=C1Nc2ccc(/C=C/c3ccccc3)cc2C(=O)N2C[C@H](O)C[C@@H]12`?
KDM5B inh: 28µM*; IP6K1 inhibitor: 5

Results for CC(C)c1ccc(CN2CCCC(O)(CN3CCSCC3)C2=O)cc1 (configuration not stated) ?
KDM5B inh: inactive; IP6K1 inhibitor: -3

How did O=C(NC1CC1)C(Sc1ccccn1)c1ccccc1 (configuration not stated) do in these assays?
KDM5B inh: inactive

How did Cn1nc(-c2nncn2CC2CC2)c2c1CCN(C(=O)c1cn[nH]c1-c1ccccc1)C2 do in these assays?
KDM5B inh: inactive; IP6K1 inhibitor: -7

Results for Fc1ccccc1-c1noc(-c2nc(C3CC3)no2)n1 ?
KDM5B inh: inactive; IP6K1 inhibitor: -15

How did COc1ncccc1-c1ccnc(-c2nnc(C)n2C2CCCCC2)c1 do in these assays?
KDM5B inh: 28µM*; IP6K1 inhibitor: -5

What do the screens show for `COc1ccccc1-c1cc2c(ccn2C)c(C(=O)NCCc2ccccn2)n1`?
KDM5B inh: 35µM*; IP6K1 inhibitor: -6

What do the screens show for `CCOC(=O)c1cnc2ccccc2c1N1CCC(C(N)=O)CC1`?
KDM5B inh: inactive

What do the screens show for `CCN(CC)C(=O)N1CCC(C(=O)NCC2(c3ccc(F)cc3)CC2)CC1`?
KDM5B inh: inactive

Results for COc1cccc(-c2cccc(C(=O)N3CCN(C(=O)Nc4ccc(Cl)cc4)CC3)c2)c1 ?
IP6K1 inhibitor: 0

Results for CCc1ncc(CN2CCCC23CCN(c2ccc(C(F)(F)F)cn2)CC3)cn1 ?
KDM5B inh: inconclusive; IP6K1 inhibitor: -16

What do the screens show for `O=C(c1ccn2nccc2c1)N1CCOCC1`?
KDM5B inh: 32µM*; IP6K1 inhibitor: 1

How did Fc1cccc(Cc2noc(-c3nc(-c4ccc5c(c4)OCO5)no3)n2)c1 do in these assays?
KDM5B inh: 25µM*; IP6K1 inhibitor: -2
